# Experimental data published in PubChem BioAssay.
# Values joined by “and” are separate entries in the source; they are usually repeats but may differ in a detail not shown here. Identical values can stand only once. Active and inactive are the calls of the source.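 How the source made its calls, unless noted: active means z-score of at least 1.8 in each of two replicates, scored against plate mean and spread of sample wells; inactive means the rest.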
# Tests used:
# [1] = yeast 75Q aggregation reduction – 75Q-TubU reporter (AID 1593); settings: Yeast 75Q polyglutamine aggregation reporter
# [2] = blockers of cytochrome c efflux from mitochondria – biochemical, purified mitochondria (AID 1603); settings: stronger effect = lower value;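 further: mouse liver mitochondria challenged with calcium chloride; signal normalized to the plate average as 100%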
# [3] = polyglutamine aggregate formation blockers (AID 1604); settings: polyglutamine-induced protein aggregation inhibition assay; stronger effect = higher value; tested at 2.5 µM
# [4] = P. berghei load reduction in hepatocytes – cell-based, HepG2, luciferase luminescence, HepG2 viability, primary screen (AID 624349; in the data active means parasite load remaining mostly below about 12%, no sharp cut-off; inactive means mostly above about 10%;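 further: 100% = mean of DMSO negative control wells on the same plate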); settings: P. berghei liver stage in HepG2, luciferase luminescence, concentration not given here; parasite load remaining: stronger effect = lower value; viability: measured here: HepG2 viability without parasites
# [5] = Wnt pathway potentiators raising nuclear beta-catenin – imaging, WNT3A-conditioned medium, mouse C2C12, NPC library, primary screen (AID 1117326; in the data active means nuclear beta-catenin stimulation mostly above about 4.2%, no sharp cut-off; inactive means mostly below about 10%); settings: stronger effect = higher value
# [6] = stimulators of insulin release from INS-1E, primary screen, cell-based, 5 mM glucose, NPC library (AID 1117329;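 active means compound raises insulin release from rat beta cells at 5 mM glucose, no numeric limit stated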); settings: rat INS-1E insulin secretion, at 10 µM, stronger effect = higher value
# [7] = growth inhibition of GSK3B-pretreated HCT116 cells – cell-based, CellTiter-Glo, 0.2 to 20 µM (AID 1117336;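 active means compounds lowering colon cancer cell viability after pretreatment blocking the GSK3B kinase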); settings: HCT116 viability after GSK3B inhibitor, at 20 µM, stronger effect = higher value
# [8] = inhibition of endothelial tube formation, primary screen, imaging, VEGF stimulated, CD31 staining, tube area, NPC library (AID 1117340;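 active means compound that reduces growth-factor-driven endothelial tube area in a mixed cell culture, no cutoff stated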); settings: VEGF-stimulated ADSC/ECFC co-culture, at 10 µM, stronger effect = higher value
# [9] = GLP1 release stimulators, primary, NCI-H716, NPC library (AID 1117341;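 active means compound raises GLP1 secretion from the human gut endocrine cells, with no numeric limit stated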); settings: NCI-H716 cells, at 10 µM, stronger effect = higher value
# [10] = HCT116 colon cancer cell growth inhibition, primary screen, CellTiter-Glo luminescence, NPC library (AID 1117342;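 active means compounds that lower survival of HCT116 colon cancer cells in the luminescence readout, no numeric limit stated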); settings: at 20 µM (top of the series)
# [11] = reduced SW480 viability measured with CellTiter-Glo, NPC library, primary (AID 1117343;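 active means compounds that lower viability of the colon cancer cells in the luminescence readout, with no numeric limit stated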); settings: CellTiter-Glo luminescence; at 20 µM (top of the series)
# [12] = NPC library primary testing for decreased DLD-1 cell viability via CellTiter-Glo (AID 1117346;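 active means compounds that lower survival of DLD-1 colon cancer cells in the luminescence readout, no cutoff given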); settings: DLD-1 viability, CellTiter-Glo luminescence; at 20 µM (top of the series)
# [13] = target: 6-phosphogluconate dehydrogenase, decarboxylating (Homo sapiens) (UniProt P52209); assay: inhibition of human phosphogluconate dehydrogenase – biochemical, recombinant enzyme, NADPH absorbance, primary screen (AID 1159550;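 active means at least 20% inhibition of 6-phosphogluconate dehydrogenase activity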); settings: recombinant 6PGD, NADPH absorbance 341 nm; at 10 µM; stronger effect = higher value
# [14] = EMT-state selective cytotoxicity in co-culture – imaging, PC-3E GFP, TEM4-18 mCherry, primary screen (AID 1345086;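 active means compounds killing one labelled cell type while sparing the other, by normalised counts and ratio limits, not self-fluorescent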;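 on all read-outs here: cells exposed to compound for 72 h before imaging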;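 on red/green cell ratio (normalised): normalised mesenchymal count divided by normalised epithelial count so high means epithelial killing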); settings: PC-3E GFP / TEM4-18 mCherry co-culture, imaging cell counts, at 1 µM; for red/green cell ratio (normalised): actives lie on both sides
# [15] = test system: Aerobactin synthetase IucA (Klebsiella pneumoniae hvKP1); assay: IucA enzyme inhibition, primary screen, biochemical, Spectrum library (AID 1346200; call rule not given here;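 further: 100% = wells without compound and 0% = wells lacking enzyme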); settings: malachite green pyrophosphate, A620, at 8 µM, stronger effect = lower value
# [16] = viability loss with induced miR-34 in A549 – imaging, A549 dox-inducible miR-34, nuclei and caspase counts, primary screen (AID 1347080;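 active means compounds whose cell count with miR-34 switched on is under 0.7 times the count with it off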); settings: A549 miR-34 inducible, Hoechst nuclei count, 48 h
# [17] = MELAS cybrid and Rieske KO viability enhancers – cell-based, MELAS cybrids, Rieske KO mouse fibroblasts, CellTiter-Glo, primary screen (AID 1508586;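 active means mean z-score across replicates of 1.96 or higher in either the MELAS or the Rieske mutant cell line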;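 further: z relative to plate mean and SD of compound and empty wells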); settings: low glucose
# [18] = target: NAD(+) hydrolase SARM1 (Homo sapiens) (UniProt Q6SZW1); assay: blocking NAD cleavage by SARM1 SAM-TIR – cell lysate, NAD-Glo luminescence (AID 1508614;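 active means compound whose remaining NAD level is above about 45 nM, limit read from the data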); settings: SAM-TIR HEK293T lysate NADase, at 1 µM, stronger effect = higher value
# [19] = target: Mitogen-activated protein kinase 7 (Homo sapiens) (UniProt Q13164); assay: Gal4-ERK5 driven luciferase induction – cell-based, HTS, primary screen (AID 1508626;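 active means luciferase signal above three times the same-plate solvent-only control wells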;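 further: luciferase driven by Gal4-ERK5 fusion binding five Gal4 sites before minimal TATA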); settings: HeLa Gal4-ERK5 transactivation, 18 h, at 5 µM, stronger effect = higher value
# [20] = galactose survival enhancers in mitochondrial complex I cybrids – cell-based, galactose medium, ATP luminescence, primary screen (AID 1645843); settings: complex I mutant cybrid cells, 72 h, stronger effect = higher value;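 further: positive z means more ATP and so rescue of galactose-driven cybrid death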
# [21] = measured here: epithelial PC-3E GFP cell survival
# [22] = measured here: mesenchymal TEM4-18 mCherry cell survival
# [23] = measured here: relative caspase fold change +Dox/-Dox
# [24] = measured here: total cells with miR-34 induction, stronger effect = lower value
# [25] = measured here: total cells without miR-34 induction
# [26] = MELAS cybrid survival, CellTiter-Glo 48 h, stronger effect = higher value
# [27] = Rieske KO mouse fibroblast survival, CellTiter-Glo 72 h
# 6-phosphogluconate dehydrogenase, decarboxylating (Homo sapiens), sequence (P52209 whole entry, looked up): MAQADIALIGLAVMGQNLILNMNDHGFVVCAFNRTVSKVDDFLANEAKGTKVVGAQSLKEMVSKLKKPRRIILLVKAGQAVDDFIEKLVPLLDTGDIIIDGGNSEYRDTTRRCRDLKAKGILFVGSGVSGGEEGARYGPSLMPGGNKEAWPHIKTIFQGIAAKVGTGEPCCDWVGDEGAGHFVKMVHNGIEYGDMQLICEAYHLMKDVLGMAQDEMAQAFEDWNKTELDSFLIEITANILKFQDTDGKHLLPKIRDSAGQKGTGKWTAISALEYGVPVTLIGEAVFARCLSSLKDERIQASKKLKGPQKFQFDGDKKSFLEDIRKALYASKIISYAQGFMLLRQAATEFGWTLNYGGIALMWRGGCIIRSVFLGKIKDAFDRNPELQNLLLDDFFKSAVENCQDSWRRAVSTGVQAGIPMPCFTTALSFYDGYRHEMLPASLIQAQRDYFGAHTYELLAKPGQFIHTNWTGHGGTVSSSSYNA
# Mitogen-activated protein kinase 7 (Homo sapiens), sequence (Q13164 whole entry, looked up, the tested form may be a part): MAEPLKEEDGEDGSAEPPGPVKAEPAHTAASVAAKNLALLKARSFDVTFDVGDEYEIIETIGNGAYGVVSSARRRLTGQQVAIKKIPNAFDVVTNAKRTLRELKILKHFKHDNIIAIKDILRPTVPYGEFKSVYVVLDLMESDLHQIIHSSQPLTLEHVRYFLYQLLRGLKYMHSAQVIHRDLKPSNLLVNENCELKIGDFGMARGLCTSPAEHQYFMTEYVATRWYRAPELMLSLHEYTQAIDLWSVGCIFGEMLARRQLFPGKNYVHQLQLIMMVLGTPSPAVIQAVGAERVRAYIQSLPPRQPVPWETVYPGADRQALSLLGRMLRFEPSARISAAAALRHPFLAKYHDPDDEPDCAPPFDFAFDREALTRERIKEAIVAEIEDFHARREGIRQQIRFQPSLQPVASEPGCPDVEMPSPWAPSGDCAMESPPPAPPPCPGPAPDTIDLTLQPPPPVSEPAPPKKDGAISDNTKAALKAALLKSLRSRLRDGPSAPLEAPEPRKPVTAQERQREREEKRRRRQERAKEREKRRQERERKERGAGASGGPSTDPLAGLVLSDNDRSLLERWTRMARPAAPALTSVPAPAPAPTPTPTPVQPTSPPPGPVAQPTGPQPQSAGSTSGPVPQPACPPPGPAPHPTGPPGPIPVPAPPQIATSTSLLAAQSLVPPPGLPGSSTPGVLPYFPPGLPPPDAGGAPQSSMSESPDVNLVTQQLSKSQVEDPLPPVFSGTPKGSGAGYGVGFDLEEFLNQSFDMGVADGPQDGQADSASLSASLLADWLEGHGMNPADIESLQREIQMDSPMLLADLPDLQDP
# NAD(+) hydrolase SARM1 (Homo sapiens), sequence (Q6SZW1 whole entry, looked up, the tested form may be a part): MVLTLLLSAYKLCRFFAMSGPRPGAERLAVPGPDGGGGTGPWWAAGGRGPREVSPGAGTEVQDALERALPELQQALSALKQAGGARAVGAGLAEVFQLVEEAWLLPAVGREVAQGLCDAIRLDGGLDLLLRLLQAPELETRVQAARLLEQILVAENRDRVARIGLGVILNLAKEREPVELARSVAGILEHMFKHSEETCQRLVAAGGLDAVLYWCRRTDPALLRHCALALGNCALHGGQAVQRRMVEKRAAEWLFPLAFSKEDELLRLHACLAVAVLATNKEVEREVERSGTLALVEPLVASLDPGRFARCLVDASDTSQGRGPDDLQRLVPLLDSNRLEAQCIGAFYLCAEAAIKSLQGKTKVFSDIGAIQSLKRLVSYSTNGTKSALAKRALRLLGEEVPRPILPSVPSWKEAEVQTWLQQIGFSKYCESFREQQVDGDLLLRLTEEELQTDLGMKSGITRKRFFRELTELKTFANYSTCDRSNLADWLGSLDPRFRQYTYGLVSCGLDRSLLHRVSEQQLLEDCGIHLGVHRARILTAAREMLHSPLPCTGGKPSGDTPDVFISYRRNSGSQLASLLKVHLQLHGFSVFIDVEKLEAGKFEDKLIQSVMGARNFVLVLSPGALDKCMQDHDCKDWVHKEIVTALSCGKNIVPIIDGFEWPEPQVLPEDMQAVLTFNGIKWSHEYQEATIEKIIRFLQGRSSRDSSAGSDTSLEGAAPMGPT
compound,measurement,setting,value
CC(C)(C)NCC(O)c1ccccc1Cl (stereo not drawn),score,[1],1.29
same,cytochrome c release ratio,[2],0.96
same,inhibition of aggregation,[3],72.5%
same,parasite load remaining,[4],85.5% (inactive) and 23.5% (inactive)
same,viability,[4],91.9% and 68.5%
same,nuclear beta-catenin stimulation,[5]; at 10 µM,-0.7% (inactive)
same,nuclear beta-catenin stimulation,"[5]; stimulation, at 2 µM",-0.7%
same,insulin secretion stimulation,[6],-1.2% (inactive)
same,viability decrease,[7],-32.4% (inactive)
same,tube area decrease,[8],5.2% (inactive)
same,GLP1 secretion stimulation,[9],0.9% (inactive)
same,inhibition of viability,[10],-0.17% (inactive)
same,viability decrease (inhibition),[11],-2.1% (inactive)
same,viability decrease (inhibition),[12],-14.4% (inactive)
same,inhibition,[13],14% (inactive)
same,red/green cell ratio (normalised),[14],0.9 (inactive)
same,normalised cell number,[14]; [21],1.07
same,normalised cell number,[14]; [22],0.97
same,activity remaining,[15],102% (inactive)
same,fold change,[16]; stronger effect = lower value,0.985 (inactive) and 0.856 (inactive)
same,fold change,[16]; [23],1.26 and 1.33
same,cell count,[16]; [24],10200 and 9170
same,cell count,[16]; [25],10400 and 10700
same,z-score,[17]; [26],-0.495 (inactive) and -0.187 (inactive)
same,z-score,[17]; [27],0.0224 and -0.446
same,remaining NAD,[18],10 nM (inactive)
same,luciferase signal,[19],24 AU (inactive)
same,z-score,[20],0.29 (inactive) and 0.245 (inactive)
N[C@@H](Cc1ccc(N(CCCl)CCCl)cc1)C(=O)O,score,[1],1.14
same,cytochrome c release ratio,[2],0.77
same,inhibition of aggregation,[3],49.4%
same,parasite load remaining,[4],85.5% (inactive) and 46.9% (inactive)
same,viability,[4],102% and 79%
same,nuclear beta-catenin stimulation,[5]; at 10 µM,5.3% (inactive)
same,nuclear beta-catenin stimulation,"[5]; stimulation, at 2 µM",-1.1%
same,insulin secretion stimulation,[6],-2.1% (inactive)
same,viability decrease,[7],57.9% (active)
same,tube area decrease,[8],89.6% (active)
same,GLP1 secretion stimulation,[9],0.9% (inactive)
same,inhibition of viability,[10],11.2% (inactive)
same,viability decrease (inhibition),[11],8.5% (inactive)
same,viability decrease (inhibition),[12],8.7% (inactive)
same,inhibition,[13],-5.9% (inactive)
same,red/green cell ratio (normalised),[14],0.83 (inactive)
same,normalised cell number,[14]; [21],0.94
same,normalised cell number,[14]; [22],0.77
same,activity remaining,[15],104% (inactive)
same,fold change,[16]; stronger effect = lower value,0.909 (inactive) and 0.963 (inactive)
same,fold change,[16]; [23],1.01 and 1.57
same,cell count,[16]; [24],3400 and 2500
same,cell count,[16]; [25],3740 and 2600
same,z-score,[17]; [26],0.0989 (inactive)
same,z-score,[17]; [27],-1.05
same,remaining NAD,[18],10 nM (inactive)
same,luciferase signal,[19],40 AU (inactive)
same,z-score,[20],-1.76 (inactive)
CCC1(c2ccc(N)cc2)CCC(=O)NC1=O (stereo not drawn),score,[1],1.07
same,cytochrome c release ratio,[2],0.66
same,inhibition of aggregation,[3],-9.29%
same,nuclear beta-catenin stimulation,[5]; at 10 µM,-0.3% (inactive)
same,nuclear beta-catenin stimulation,"[5]; stimulation, at 2 µM",-0.3%
same,insulin secretion stimulation,[6],-2.7% (inactive)
same,viability decrease,[7],-4.4% (inactive)
same,tube area decrease,[8],14.2% (inactive)
same,GLP1 secretion stimulation,[9],4.2% (inactive)
same,inhibition of viability,[10],-0.6% (inactive)
same,viability decrease (inhibition),[11],45.3% (inactive)
same,viability decrease (inhibition),[12],10% (inactive)
same,inhibition,[13],13.3% (inactive)
same,red/green cell ratio (normalised),[14],0.89 (inactive)
same,normalised cell number,[14]; [21],1.36
same,normalised cell number,[14]; [22],1.2
same,activity remaining,[15],112% (inactive)
same,z-score,[17]; [26],-0.397 (inactive) and 0.19 (inactive) and 0.162 (inactive)
same,z-score,[17]; [27],-0.0248 and -0.0255 and -0.773
same,remaining NAD,[18],10 nM (inactive)
same,luciferase signal,[19],56 AU (inactive)
same,z-score,[20],0.24 (inactive) and 0.82 (inactive) and 0.775 (inactive)
